Source: PubChem BioAssay (National Center for Advancing Translational Sciences (NCATS))
Most compounds without a hit are left out; they make up all but 4.6% or so of the library.
Tau fibril ThT – blocks human tau fibril formation measured by thioflavin T; P10636; recombinant tau K18 P301L, heparin-induced fibrillization, ThT fluorescence; Potency, µM (highest dose often 57.4 µM), for the others: at the highest dose activity, negative = inhibition, most hits filed as inhibitors; 270,000 compounds, 2.1% hits; further: potency means the concentration at half of the fitted maximal effect; nearly all actives have a fitted effect of over 55% in size
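Fibril formation assay: tau K18 P301L at 15 uM with trace Alexa 594 label, heparin inducer 20 uM, pH 7 sodium acetate buffer, 37 C for 6 hr; endpoint ThT signal.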
PNC assembly inh – perinucleolar compartment assembly inhibition; PC3M PTB-GFP, PNC prevalence imaging, 16 h; hits give low values; activity change (PNC), negative = inhibition, % at 10 µM; 140,000 compounds, 3.1% hits; AID 2417;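 active means readout at or below -70, meaning at least 70% loss of cells showing the perinucleolar compartment, a nuclear body marking cancer cells; inconclusive means readout between -30 and a set limit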;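 further: plate controls were DMSO wells for no effect and camptothecin positive control wells for full effect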
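PC3M cells stably expressing PTB-GFP, 750–1000 cells/well, treated 16 h at 37 °C with compound (23 nl of library stock), in duplicate. After paraformaldehyde fixation and Hoechst stain, imaged at 20x; PNC prevalence scored by image analysis.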
Tau fibril FP – inhibitors of human tau fibril formation. K18 P301L tau heparin fibrillization, Alexa594 FP, 6 h. Potency, µM (doses to about 57.7 µM), for the others: top-dose activity, negative = inhibition, actives largely listed as inhibitors. 280,000 compounds, 0.39% hits. AID 1468; further: potency means the concentration at half of the fitted maximal effect; nearly all actives have a fitted effect of over 55% in size
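K18 P301L tau (15 uM unlabeled/0.24 uM Alexa 594-labeled, final) + compound + heparin 20 uM final; 100 mM NaOAc pH 7; 6 hr 37 C; ThT 30 uM final added, 1 hr RT; FP ex 555/em 632 nm.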
TR SRC2 fluor cs – counter-screen for TRb-SRC2 inhibitors: fluorescence interference; TRb/SRC2 Texas Red total fluorescence interference; Potency, µM (top dose mostly 106 µM), for the others: at the highest dose fluorescence change, negative = quenching; 280,000 compounds, 0.29% hits; active means well fitted curve in either direction with a large enough effect; inconclusive means small, poorly fitted or top-dose-only effect; further: potency means the concentration at half of the fitted maximal effect
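Human TRβ ligand-binding domain (0.6 uM) and Texas Red SRC2 peptide (20 nM) in Tris buffer with 1 uM T3 and 5% DMSO were incubated with pinned compound for 5 hr at ambient temperature. Total fluorescence was computed as S + 2P (555/632 nm).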
Tau fluor cs – counter-screen for tau fibril formation inhibitors; Potency, µM (series often up to 57.7 µM), for inactives: at the top dose activity change, negative = decrease; 280,000 compounds, 0.93% hits; tau K18 P301L (four-repeat tau fragment) Alexa594 fluorescence, heparin fibrillization; further: potency means the concentration at half of the fitted maximal effect; nearly all actives have a fitted effect of over 55% in size
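Human K18 P301L tau (15 uM unlabeled plus 0.24 uM Alexa 594-labeled, final) in 100 mM sodium acetate pH 7 was mixed with compound and 20 uM heparin and incubated 6 hr at 37 C.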
TRb SRC2 PPI – TRbeta-SRC2 interaction inhibition; TRbeta-SRC2 peptide binding, fluorescence polarization; receptor liganded with 1 µM T3; 280,000 compounds, 0.065% hits; Potency, µM (highest dose often 106 µM), without a hit: at the top dose activity change, negative = inhibition, usual class: inhibitors; P10828; AID 1469;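 further: potency means the concentration at half of the fitted maximal effect; plate controls were bound peptide for no effect and peptide without receptor for full effect; nearly all actives have a fitted effect of over 50% in size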
Target sequence (P10828 whole entry, looked up): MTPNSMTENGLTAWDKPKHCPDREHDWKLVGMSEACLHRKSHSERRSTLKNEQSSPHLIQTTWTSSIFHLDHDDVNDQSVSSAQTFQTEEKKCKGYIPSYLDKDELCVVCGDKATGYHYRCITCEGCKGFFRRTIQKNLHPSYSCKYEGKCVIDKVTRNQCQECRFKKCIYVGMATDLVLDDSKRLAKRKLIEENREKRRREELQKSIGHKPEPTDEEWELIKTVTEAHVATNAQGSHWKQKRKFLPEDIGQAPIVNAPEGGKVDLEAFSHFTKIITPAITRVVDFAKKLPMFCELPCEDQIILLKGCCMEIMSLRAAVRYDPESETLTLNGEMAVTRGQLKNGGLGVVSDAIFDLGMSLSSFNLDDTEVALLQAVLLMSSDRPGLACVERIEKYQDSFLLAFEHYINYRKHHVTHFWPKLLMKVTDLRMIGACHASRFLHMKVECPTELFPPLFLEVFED
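Each compound concentration gave % activity, normalized to unbound and bound Texas Red SRC2 controls, from polarization read after 5 hr ambient incubation with T3-loaded human TRb LBD.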
* marks the source's active call; other numbers are inactive results; ? = inconclusive; . = no result given; [ ] = another dose, or the depositor's remark. Unless noted, the call rests on the fitted dose curve; in most records, active means well fitted curve in the direction sought with a large enough effect; inconclusive means small, poorly fitted or top-dose-only effect, or another doubt; inactive means no such curve, though single readings can be large; an effect the other way counts as inactive or inconclusive. Unless noted, on the % scale 0 is the no-effect control and ±100 the full control effect.

SMILES | Tau fibril ThT | PNC assembly inh | Tau fibril FP | TR SRC2 fluor cs | Tau fluor cs | TRb SRC2 PPI
COc1cccc2c1Oc1ncccc1N(C(=O)CCC(=O)NCc1ccccc1Cl)C2 | 2.4% | . | 0.0% | -2.0% | -1.2% | 7.9%
COC(=O)c1ccc(N(C(=O)CNC(=O)c2ccco2)C(C(=O)NC2CCCC2)c2ccco2)cc1 (stereo not drawn) | -7.9% | -13.7 | -4.6% | -0.2% | -4.1% | 12.4%
CCCc1cc2c(OC(=O)CC)c(-c3ccc(C(=O)OCC)o3)c(=O)oc2cc1OC | 25.1µM* | ? | 5.1% | -9.5% | -27.4% | 3.6%
CCn1nc(C(=O)Nc2nc3ccccc3[nH]2)c2ccccc2c1=O | -13.1% | -89.0* | 5.8% | -2.7% | -4.8% | -3.1%
C=CC12C=CC=CN1C(C(=O)OC)=C(C(=O)OC)C(C(=O)OC)=C2C(=O)OC (stereo not drawn) | ? | 5.6 | 1.6% | -3.3% | -5.8% | -4.1%
COc1cc(C(=O)Nc2ccc(N(C)C)cc2)cc(OC)c1OC | 15.8µM* | 8.1 | 10.3% | -2.4% | -17.4% | -3.1%
COc1c(O)c(O)cc2c1oc1c3ccccc3oc(=O)c21 | 7.94µM* | . | ? | -10.4% | 10µM*[quencher] | 10.4%
COC(=O)c1cc2c(C)nn(-c3ccccc3)c2s1 | -15.7% | -8.5 | -6.0% | 2.7% | -15.3% | 4.7%
NC(=O)c1cc(-c2ccccc2)nc(Oc2ccccc2)n1 | -13.5% | -116.6* | -1.7% | -6.5% | -12.5% | 2.9%
O=C(c1ccccc1)c1ccc2nc(Nc3cc(Cl)ccc3O)c3nncn3c2c1 | -9.5% | . | ? | -2.0% | 17.8µM*[quencher] | 0.3%
CCOC(=O)c1ccc(NC(=O)c2cccc(S(=O)(=O)N3c4ccccc4CC3C)c2)s1 (stereo not drawn) | -6.0% | -17.3 | 8.91µM* | -1.3% | ? | 4.0%
COc1cc(Cn2c(-c3nonc3N)nc3ccccc32)ccc1C | 3.7% | ? | -4.6% | -2.1% | -15.1% | 2.2%
Cc1onc(C(N)=O)c1C(=O)Nc1ncc(C(F)(F)F)cc1Cl | 5.7% | . | 3.6% | -1.4% | 6.0% | 9.0%
O=C(CO/N=C/c1cccc([N+](=O)[O-])c1)Nc1ccc2ccccc2c1 | ? | 27.2 | -5.5% | 1.0% | 12.6µM*[quencher] | -2.8%
CCOC(=O)COc1cccc2c(=O)n(CC(=O)N3CCN(C(=O)OCC)CC3)ccc12 | -9.1% | ? | -0.3% | -4.2% | -2.7% | -2.1%
Cc1ccccc1NC(=O)N1CCc2ccccc2C1 | -4.8% | . | -0.7% | -0.1% | 4.6% | -4.7%
Cc1nc(C)c(-c2csc(Nc3ccc(F)cc3)n2)s1 | ? | . | ? | -3.1% | 20µM*[quencher] | 2.4%
O=C(NCN1C(=O)C2C3C=CC(C3)C2C1=O)Nc1nccs1 (stereo not drawn) | -0.5% | -100.0* | -2.3% | -6.1% | 2.0% | -3.7%
CCCN1CCc2c(sc(NC(=S)NC(=O)c3ccccc3)c2C#N)C1 | 15.8µM* | . | 2.3% | -3.8% | ? | -2.5%
CCCCC1=CC2=C(OC(C)=O)C(=O)C(C)(OC(=O)CC)C(=O)C2=CO1 (stereo not drawn) | ? | . | ? | 0.2% | -16.2% | 5.5%
C[n+]1cc2c3c(ccc2c2ccc4cc5c(cc4c21)OCO5)OCO3 | 28.2µM* | . | ? | -3.4% | 17.8µM*[quencher] | 0.4%
Cc1ccc(S(=O)(=O)NCCc2csc3nc(-c4ccccc4F)nn23)cc1C | 1.4% | . | -2.4% | -2.6% | -18.8% | -6.1%
O=c1c2ccccc2nc(N/N=C/c2ccc(O)cc2)n1O | ? | ? | -1.7% | -0.7% | -20.7% | -14.2%
